High-throughput results (PubChem)
ALDH1A1 block = inhibitors of human aldehyde dehydrogenase 1A1; Potency, µM (titrated, usually from 75.3 µM), for the others: at the highest dose activity, negative = inhibition, hits mostly inhibitors; 7.3% of 220,000 active; Purified ALDH1A1, NADH fluorescence, propionaldehyde substrate; AID 1030;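 note: potency is the fitted concentration of half-maximal effect; plate controls were no enzyme wells and a reference inhibitor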
NPSR antagonist = neuropeptide S receptor (human) antagonism, cAMP; Potency, µM (top dose mostly 38.3 µM), inactives show at the top dose activity change, negative = inhibition, hits mostly inhibitors; 1% of 220,000 active; Q6W5P4; CHO-NPSR cells, cAMP TR-FRET, antagonist mode; active = well fitted curve in the direction sought with a large enough effect; inconclusive = small, poorly fitted or top-dose-only effect, or another doubt; inactive = no such curve, though single readings can be large; an effect the other way counts as inactive or inconclusive; note: potency is the fitted concentration of half-maximal effect; nearly all actives have a fitted effect of over 50% in size
PNC inhibitor = perinucleolar compartment assembly inhibition. PC3M PTB-GFP, PNC prevalence imaging, 16 h; active compounds read low. 3.1% of 140,000 active. AID 2417. activity change (PNC), negative = inhibition, % at 10 µM;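 active = readout at or below -70, meaning at least 70% loss of cells showing the perinucleolar compartment, a nuclear body marking cancer cells; inconclusive = readout between -30 and a set limit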;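 note: plate controls were DMSO wells for no effect and camptothecin positive control wells for full effect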
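Compounds are pinned in duplicate onto adhered PC3M cells stably expressing GFP-tagged PTB and incubated 16 h at 37 C. Cells are then fixed, nuclei stained with Hoechst, and PNC-positive cells counted.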
IMPase cell inh = membrane-permeable compound that blocks inositol monophosphatase. P97697. CHO-M1 cells, IP1 accumulation, HTRF TR-FRET ratio. inhibition (IP1 accumulation), % at 46.1 µM. 120,000 tested, under 10 active. AID 901; active = well fitted curve in the direction sought with a large enough effect in the signal ratio, not every such curve was filed as active; inconclusive = small, poorly fitted or top-dose-only effect, or a change in a side signal; inactive = no such curve, though single readings can be large or run the other way; the % refers to the signal ratio;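 note: cells stimulated with carbachol in lithium chloride buffer; plate controls were DMSO basal wells for no effect and reference inhibitor wells for full effect; higher means more IMPase inhibition seen as more IP1 and lower FRET ratio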
Target sequence (P97697 whole entry, looked up): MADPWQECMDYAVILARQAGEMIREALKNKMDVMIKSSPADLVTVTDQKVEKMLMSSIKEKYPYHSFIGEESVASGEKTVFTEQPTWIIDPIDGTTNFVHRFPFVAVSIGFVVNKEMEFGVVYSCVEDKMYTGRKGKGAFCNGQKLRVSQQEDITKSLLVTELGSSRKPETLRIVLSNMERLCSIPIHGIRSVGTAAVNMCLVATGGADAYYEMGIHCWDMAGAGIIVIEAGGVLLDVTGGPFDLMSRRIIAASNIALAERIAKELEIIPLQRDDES
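Seeded CHO-M1 cells were dosed with compound at up to 46 uM, stimulated with carbachol for 30 min, then lysed in IP-One detection reagents. Higher IP1 lowers the TR-FRET signal.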
IMPase Li cell = IMPase inhibition in cells with lithium potentiation | CHO-M1 cells, IP1 TR-FRET (IP-One), carbachol + lithium | AID 1457 | Potency, µM (doses to about 59.4 µM), for the others: top-dose activity, negative = IMPase inhibition, most hits filed as inhibitors | 0.35% of 210,000 active; active = well fitted curve in the direction sought with a large enough effect; inconclusive = small, poorly fitted or top-dose-only effect, or another doubt; inactive = no such curve, though single readings can be large; an effect the other way counts as inactive or inconclusive;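 note: IP1 builds up when IMPase is blocked and the TR-FRET signal falls; potency is the fitted concentration of half-maximal effect; plate controls were basal vehicle for no effect and high inhibitor control for full effect; nearly all actives have a fitted effect of over 50% in size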
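CHO cells stably expressing M1 receptor (2000/well, cultured 16–30 h) treated 30 min at 37C with compound plus low lithium. Cytosolic IP1 by TR-FRET (665/620 ratio and 620 channel) after 10 min lysis; AC50 by Hill fit.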
HPGD block = HPGD (human) dehydrogenase inhibition; 4.3% of 150,000 active; purified HPGD, NADH fluorescence kinetic, PGE2 substrate; Potency, µM, for the others: top-dose activity change, negative = inhibition, hits mostly inhibitors; AID 894; P15428; note: potency is the fitted concentration of half-maximal effect
Target sequence (P15428 whole entry, looked up): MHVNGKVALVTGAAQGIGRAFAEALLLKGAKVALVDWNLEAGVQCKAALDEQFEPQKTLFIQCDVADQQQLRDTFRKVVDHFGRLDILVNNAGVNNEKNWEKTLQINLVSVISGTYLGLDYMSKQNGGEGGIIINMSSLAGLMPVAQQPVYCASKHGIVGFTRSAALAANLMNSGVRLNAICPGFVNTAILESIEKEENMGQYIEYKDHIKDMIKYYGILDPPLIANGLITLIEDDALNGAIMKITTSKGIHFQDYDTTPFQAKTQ
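20 nM HPGD preincubated 15 min at room temperature with compound in 50 mM Tris-HCl pH 8, 0.01% Tween 20. Started with 1 mM NAD+ and 30 uM prostaglandin E2; NADH fluorescence (360/450 nm) read 5 times over 30-s intervals, last minus first.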
Starred values were filed as active, the others as inactive; ? = inconclusive; / = not tested or not shown; [ ] = remark or other dose. This is a sample that favours compounds with a hit; in the whole collection about 11% have one here. Unless noted, calls come from the whole dose curve; as a rule, active = well fitted inhibition curve with a large enough effect (not every such curve was filed as active); inconclusive = small, poorly fitted or top-dose-only effect, or another doubt; inactive = no such curve, though single readings can be large or run the other way. Unless noted, % is set by controls: 0 for no effect and ±100 for the full control effect.

SMILES	ALDH1A1 block	NPSR antagonist	PNC inhibitor	IMPase cell inh	IMPase Li cell	HPGD block
CN(C)c1nc(OCCOC(=O)COc2ccc(Cl)cc2Cl)nc(N(C)C)n1	10%	-8%[46.1 µM]	5	8	23%[38.3 µM]	-5%
O=C(NCC1CCCO1)C1CC(c2ccccc2Cl)=NO1 (configuration not stated)	10%	-7%[46.1 µM]	-23	8	-10%[38.3 µM]	20µM*
CCCn1c(SCC(=O)Nc2nc(-c3ccc(OC)cc3)cs2)nc2c1c(=O)n(C)c(=O)n2C	5%	13%	76	-2	5%	-10%
CCOCCn1c(SCCCc2ccccc2)nc2c1c(=O)[nH]c(=O)n2C	-3%	5%[46.1 µM]	?	5	12%	-4%
CCCCN(CC)CCCNC(=O)C1c2ccccc2C(=O)N(C)C1c1cn(C)c2ccccc12 (configuration not stated)	?	-6%[46.1 µM]	-7	14	58%[38.3 µM]	-3%
COc1ccc(N(C)S(=O)(=O)c2cccc(C(=O)N(C)Cc3ccc(C)o3)c2)cc1	10µM*	-31%	/	/	22%	/
CC(C)(C)c1nc2ccccc2c2nnc(SCC(=O)NCc3ccco3)n12	25µM*	-25%[46.1 µM]	-19	0	6%[38.3 µM]	16µM*
CCCC(=O)c1c[nH]c(C(=O)NCc2cccnc2)c1	28µM*	5%	/	/	3%	/
O=C(COC(=O)c1cnccn1)c1ccc(OC(=O)c2ccccc2)cc1	4%	-6%[46.1 µM]	-126*	-1	-8%[38.3 µM]	-6%
Cc1ccc(OCCCCn2ccnc2)c([N+](=O)[O-])c1	1.6µM*	-16%	/	/	21%	/
O=C(Nc1ccc(Cl)cc1)Nc1ccc(S(=O)(=O)Nc2ncccn2)cc1	-3%	-7%	/	/	10%	/
CC(C)CC(O)C1CCN(C(=O)CCc2nnc(-c3ccccc3)o2)CC1 (configuration not stated)	10%	-3%	/	/	4%	/
COc1cccc(CN(C)C(=O)c2csc3c2CCCC3)c1OC	-6%	-18%	/	/	7%	/
COCCNC(=O)c1sc2ncn(CC(=O)N3CCCCC3)c(=O)c2c1C	4%	-5%[46.1 µM]	-15	-5	16%[38.3 µM]	-21%
Cc1ccccc1/C=N\NC(=O)c1csnn1	-2%	-15%[46.1 µM]	56	2	3%[38.3 µM]	-2%
CCn1c(C(C#N)/C(=N\S(=O)(=O)c2cccs2)c2ccccc2)nc2ccccc21 (configuration not stated)	10µM*	-6%[46.1 µM]	10	-1	7%[38.3 µM]	-7%
O=c1c(Cc2c(F)cccc2Cl)c(O)ccn1Cc1ccc2c(c1)OCO2	7.9µM*	-19%	/	/	4%	/
CC(C)c1nc2ccccc2c2nnc(SCC(=O)NCc3ccco3)n12	1%	-9%[46.1 µM]	50	-4	22%[38.3 µM]	-26%
O=C1CC(SCc2nc3ccccc3[nH]2)C(=O)N1c1ccc(F)c(Cl)c1 (configuration not stated)	5µM*	-12%[46.1 µM]	13	1	-15%[38.3 µM]	22µM*
Cn1cccc1/C=N/NC(=O)c1cccnc1	-12%	-2%	?	6	2%	-9%
CC1(C)CC(c2nc(-c3ccccc3)cs2)CCS1 (configuration not stated)	0%	-20%	36	3	3%	1%
COc1ccc2nc(C)cc(SCC(=O)N/N=C/c3ccc(O)c(O)c3)c2c1	28µM*	-4%	/	/	14%	/
Cc1ccc(S(=O)(=O)NN=C2C3CC4CC(C3)CC2C4)cc1[N+](=O)[O-]	18µM*	-3%	16	/	-1%	-17%
Cc1ccc2nc3sc(C(=O)N4CCOCC4)c(N)c3cc2c1	-11%	-28%[46.1 µM]	-11	?	-1%[38.3 µM]	25µM*
Cc1ccc2[nH]c(C(=O)O)c(-c3ccccc3)c2c1	?	-8%[46.1 µM]	-17	?	4%[38.3 µM]	?
Cn1ccnc1Sc1ccccc1[N+](=O)[O-]	-5%	17%	/	/	-9%	/
